{
  "source": "paper PMC5540273",
  "about": "(PLoS ONE, 2017);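 note: KINOMEscan kinase panel screen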",
  "data": [
    {"system": "T1, ERK5", "T1 construct": "gene MAPK7", "details": "concentration: 1 μM,replicates: in singlicate; n = 1", "units": {"%Inh": "%"}, "values": [
      {"compound": "Cl.Cl.NC[C@H](Cc1ccc(C(F)(F)F)cc1)NC(=O)c1cc(Br)c(-c2ccnc3[nH]ccc23)s1", "note": "[GSK1487252]", "%Inh": 0},
      {"compound": "Nc1nc(Nc2ccccc2)cc(-c2ccc3c(N)n[nH]c3c2)n1", "note": "[GSK2225749]", "%Inh": 0},
      {"compound": "CC(C)Nc1cc(-c2ccc3c(N)n[nH]c3c2)nc(N)n1", "note": "[GSK2221681]", "%Inh": 0},
      {"compound": "CC(C)N1C(=O)Cc2cc(Nc3ncc(C(F)(F)F)c(NCc4cccc(S(C)(=O)=O)c4)n3)ccc21", "%Inh": 14},
      {"compound": "Cl.Cl.NC[C@H](CC1CCCCC1)NC(=O)c1cc(Br)c(-c2ccnc3[nH]ccc23)s1", "note": "[GSK1581427]", "%Inh": 0},
      {"compound": "CN(C)CC(O)COc1ccc(Nc2nccc(-c3cnn4nc(N5CCOCC5)ccc34)n2)cc1", "note": "(centres unmarked) [GW767488]", "%Inh": 33},
      {"compound": "CCN(CC)CCOc1ccc(Nc2ncc3cc(-c4c(Cl)cccc4Cl)c(=O)n(C)c3n2)cc1", "note": "[SB-601273]", "%Inh": 85},
      {"compound": "Cc1n[nH]c2ccc(-c3cc(OC[C@@H](N)Cc4ccccc4)cnc3-c3ccoc3)cc12.O=C(O)C(F)(F)F.O=C(O)C(F)(F)F", "note": "[GSK507358]", "%Inh": 0},
      {"compound": "Cc1occc1-c1nc(N)c(OC[C@@H](N)Cc2c[nH]c3ccccc23)cc1-c1cc2c(C)n[nH]c2cn1", "note": "[GSK1660450]", "%Inh": 0},
      {"compound": "C[C@@H]1CCN(C(=O)CC#N)C[C@@H]1N(C)c1ncnc2[nH]ccc12", "%Inh": 0},
      {"compound": "Cl.Oc1cc(-c2nc(-c3ccccc3)[nH]c2-c2ccncc2)ccc1Cl", "note": "[SB-386023]", "%Inh": 42},
      {"compound": "O=C(NCCCN1CCOC1=O)c1cnc(NCc2cc(Cl)ccc2Cl)nc1NC1CCCC1", "%Inh": 3},
      {"compound": "Cc1cc(C(=O)Nc2ccc(Oc3ccc4nc(NC(=O)C5CC5)cn4n3)cc2)nn1-c1ccccc1", "%Inh": 33},
      {"compound": "Cl.Cl.Nc1nc(-c2ccc3c(N)n[nH]c3c2)cc(N2CCCC(NC(=O)c3ccccc3)C2)n1", "note": "(centres unmarked) [GSK2286775]", "%Inh": 14},
      {"compound": "CCN(CC)CCCCNc1ncc2cc(-c3c(Cl)cccc3Cl)c(NC(=O)NC(C)(C)C)nc2n1", "%Inh": 7},
      {"compound": "Cc1ccc2c(-c3ccncc3)c(-c3ccc(F)cc3)nn2c1.Cl", "note": "[GW461484]", "%Inh": 6},
      {"compound": "COc1ccc(C[C@@H](CN)NC(=O)c2cc(Br)c(-c3ccnc4[nH]ccc34)s2)cc1.Cl.Cl", "note": "[GSK1389063]", "%Inh": 0},
      {"compound": "O=C(NCCNc1ccnc(NCc2ccc(F)cc2)n1)c1cc2ccccc2s1", "note": "[GSK1379944]", "%Inh": 0},
      {"compound": "CN(C)CCOc1ccc(-c2cc(-c3c[nH]nc3-c3ccccn3)ccn2)cc1", "note": "[GW835314]", "%Inh": 0},
      {"compound": "CNC(=O)c1ccccc1Sc1ccc2c(/C=C/c3ccccn3)n[nH]c2c1", "%Inh": 0},
      {"compound": "NC(=O)c1cc(-c2ccccc2)cc2c(C3CCNCC3)c[nH]c12", "note": "[GSK301362]", "%Inh": 0},
      {"compound": "CCn1c(-c2nonc2N)nc2c(C#CC(C)(C)O)nc(OCCN)cc21.Cl.Cl", "note": "[GSK902056]", "%Inh": 0},
      {"compound": "C[C@H]1Oc2cc(cnc2N)-c2c(nn(C)c2C#N)CN(C)C(=O)c2ccc(F)cc21", "%Inh": 44},
      {"compound": "C[C@@H](Oc1cc(-c2cnn(C3CCNCC3)c2)cnc1N)c1c(Cl)ccc(F)c1Cl", "%Inh": 77},
      {"compound": "C=CC(=O)Nc1cc2c(Nc3ccc(F)c(Cl)c3)ncnc2cc1OCCCN1CCOCC1", "note": "[GW781483]", "%Inh": 0},
      {"compound": "Cc1ccc(-n2nc(C(C)(C)C)cc2NC(=O)Nc2ccc(OCCN3CCOCC3)c3ccccc23)cc1", "note": "[GW839464]", "%Inh": 0},
      {"compound": "Cc1cc2cn[nH]c2cc1-c1cccc2c(N)c(C(N)=O)nnc12", "%Inh": 17}
    ]},
    {"system": "T2, ERK8", "T2 construct": "gene MAPK15", "details": "concentration: 1 μM,replicates: in singlicate; n = 1", "units": {"%Inh": "%"}, "values": [
      {"compound": "Cl.Cl.NC[C@H](Cc1ccc(C(F)(F)F)cc1)NC(=O)c1cc(Br)c(-c2ccnc3[nH]ccc23)s1", "note": "[GSK1487252]", "%Inh": 0},
      {"compound": "Nc1nc(Nc2ccccc2)cc(-c2ccc3c(N)n[nH]c3c2)n1", "note": "[GSK2225749]", "%Inh": 37},
      {"compound": "CC(C)Nc1cc(-c2ccc3c(N)n[nH]c3c2)nc(N)n1", "note": "[GSK2221681]", "%Inh": 0},
      {"compound": "CC(C)N1C(=O)Cc2cc(Nc3ncc(C(F)(F)F)c(NCc4cccc(S(C)(=O)=O)c4)n3)ccc21", "%Inh": 78},
      {"compound": "Cl.Cl.NC[C@H](CC1CCCCC1)NC(=O)c1cc(Br)c(-c2ccnc3[nH]ccc23)s1", "note": "[GSK1581427]", "%Inh": 30},
      {"compound": "CN(C)CC(O)COc1ccc(Nc2nccc(-c3cnn4nc(N5CCOCC5)ccc34)n2)cc1", "note": "(centres unmarked) [GW767488]", "%Inh": 98.9},
      {"compound": "CCN(CC)CCOc1ccc(Nc2ncc3cc(-c4c(Cl)cccc4Cl)c(=O)n(C)c3n2)cc1", "note": "[SB-601273]", "%Inh": 0},
      {"compound": "Cc1n[nH]c2ccc(-c3cc(OC[C@@H](N)Cc4ccccc4)cnc3-c3ccoc3)cc12.O=C(O)C(F)(F)F.O=C(O)C(F)(F)F", "note": "[GSK507358]", "%Inh": 0},
      {"compound": "Cc1occc1-c1nc(N)c(OC[C@@H](N)Cc2c[nH]c3ccccc23)cc1-c1cc2c(C)n[nH]c2cn1", "note": "[GSK1660450]", "%Inh": 96.6},
      {"compound": "C[C@@H]1CCN(C(=O)CC#N)C[C@@H]1N(C)c1ncnc2[nH]ccc12", "%Inh": 15},
      {"compound": "Cl.Oc1cc(-c2nc(-c3ccccc3)[nH]c2-c2ccncc2)ccc1Cl", "note": "[SB-386023]", "%Inh": 0},
      {"compound": "O=C(NCCCN1CCOC1=O)c1cnc(NCc2cc(Cl)ccc2Cl)nc1NC1CCCC1", "%Inh": 0},
      {"compound": "Cc1cc(C(=O)Nc2ccc(Oc3ccc4nc(NC(=O)C5CC5)cn4n3)cc2)nn1-c1ccccc1", "%Inh": 10},
      {"compound": "Cl.Cl.Nc1nc(-c2ccc3c(N)n[nH]c3c2)cc(N2CCCC(NC(=O)c3ccccc3)C2)n1", "note": "(centres unmarked) [GSK2286775]", "%Inh": 0},
      {"compound": "CCN(CC)CCCCNc1ncc2cc(-c3c(Cl)cccc3Cl)c(NC(=O)NC(C)(C)C)nc2n1", "%Inh": 5},
      {"compound": "Cc1ccc2c(-c3ccncc3)c(-c3ccc(F)cc3)nn2c1.Cl", "note": "[GW461484]", "%Inh": 0},
      {"compound": "COc1ccc(C[C@@H](CN)NC(=O)c2cc(Br)c(-c3ccnc4[nH]ccc34)s2)cc1.Cl.Cl", "note": "[GSK1389063]", "%Inh": 51},
      {"compound": "O=C(NCCNc1ccnc(NCc2ccc(F)cc2)n1)c1cc2ccccc2s1", "note": "[GSK1379944]", "%Inh": 22},
      {"compound": "CN(C)CCOc1ccc(-c2cc(-c3c[nH]nc3-c3ccccn3)ccn2)cc1", "note": "[GW835314]", "%Inh": 0},
      {"compound": "CNC(=O)c1ccccc1Sc1ccc2c(/C=C/c3ccccn3)n[nH]c2c1", "%Inh": 4},
      {"compound": "NC(=O)c1cc(-c2ccccc2)cc2c(C3CCNCC3)c[nH]c12", "note": "[GSK301362]", "%Inh": 0},
      {"compound": "CCn1c(-c2nonc2N)nc2c(C#CC(C)(C)O)nc(OCCN)cc21.Cl.Cl", "note": "[GSK902056]", "%Inh": 22},
      {"compound": "C[C@H]1Oc2cc(cnc2N)-c2c(nn(C)c2C#N)CN(C)C(=O)c2ccc(F)cc21", "%Inh": 4},
      {"compound": "C[C@@H](Oc1cc(-c2cnn(C3CCNCC3)c2)cnc1N)c1c(Cl)ccc(F)c1Cl", "%Inh": 0},
      {"compound": "Cc1ccc(-n2nc(C(C)(C)C)cc2NC(=O)Nc2ccc(OCCN3CCOCC3)c3ccccc23)cc1", "note": "[GW839464]", "%Inh": 9},
      {"compound": "Cc1cc2cn[nH]c2cc1-c1cccc2c(N)c(C(N)=O)nnc12", "%Inh": 20}
    ]}
  ]
}
